Pf growth 96h: Primary qHTS for delayed death inhibitors of the malarial parasite plastid, 96 hour incubation; P. falciparum luciferase reporter growth, 96 h; Potency, µM (titrated, usually from 28.7 µM), usual class: inhibitors; actives 6.9% (n = 320,000); AID 504834, 2011
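Erythrocytes infected with luciferase-expressing P. falciparum were dispensed at 2% hematocrit and 0.05% parasitemia (final), then incubated with compounds 96 hours at 37 C in 5% CO2. Luminescence after detection reagent addition reported growth.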
SARS PLP yeast: qHTS of Yeast-based Assay for SARS-CoV PLP. AID 485353, 2010. Potency, µM (top dose mostly 32.9 µM), usual class: activators. actives 0.19% (n = 330,000). S. cerevisiae expressing SARS-CoV PLpro, growth rescue; calls by dose curve; also: nearly all actives have a fitted effect of over 55% in size
Pf growth 48h: Primary qHTS for delayed death inhibitors of the malarial parasite plastid, 48 hour incubation. P. falciparum luciferase growth in erythrocytes, 48 h. actives 5.9% (n = 310,000). Potency, µM (doses to about 28.7 µM), actives largely listed as inhibitors
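Parasite viability was followed by luminescence of a genomically integrated firefly luciferase. Cultures held 0.1% parasitemia at 2% hematocrit (final), incubated under 5% CO2 at 37 C.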
Sm TGR inh: qHTS Assay for the Inhibitors of Schistosoma Mansoni Peroxiredoxins | Schistosoma mansoni thioredoxin glutathione reductase (TGR), Q962Y6 | purified TGR, DTNB reduction, TNB absorbance 405 nm | Potency, µM (series often up to 114 µM), most hits filed as inhibitors | actives 3% (n = 360,000) | AID 485364, 2010; also: nearly all actives have a fitted effect of over 60% in size
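Kinetic colorimetric format: TGR-catalysed, NADPH-driven DTNB reduction monitored via TNB absorbance. Enzyme dispensed at 20 nM; compound exposure 15 min at room temperature before reaction start.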
Hits are given with their value; n = inactive; u = inconclusive; x = not tested or not shown; [ ] = another dose, or the depositor's remark. An excerpt weighted towards active compounds, which were near 12% of everything screened. Unless noted, calls follow the shape of the dose curve; as a rule, active = well fitted curve in the direction sought with a large enough effect; inconclusive = small, poorly fitted or top-dose-only effect, or another doubt; inactive = no such curve, though single readings can be large; an effect the other way counts as inactive or inconclusive.

SMILES | Pf growth 96h | SARS PLP yeast | Pf growth 48h | Sm TGR inh
COc1ccccc1Nc1nc(N)nc(CCl)n1 | n | n | u | 28.2µM
Cc1ccc(C2C(C(=O)O)c3ccccc3C(=O)N2C)c(C)c1 (stereo unspecified) | u | u | n | n
COc1ccccc1N1CCN(CC(=O)c2ccc(F)cc2)CC1 | n | n | n | 22.4µM
CN(C)c1ccc(CC(=O)c2nc3ccccc3s2)cc1 | 3.3µM | n | u | 40µM
CCOC(=O)Cn1c(=O)n(C2CCCCC2)c2nc(-c3ccccc3Cl)nc(C(N)=O)c21 | x | x | x | n
COc1ccccc1/C=C/c1nc(C#N)c(N2CCN(C)CC2)o1 | x | x | x | n
CCOC(=O)c1oc2nc(CC(C)C)c3c(c2c1N)CCC3 | 7.38µM | n | u | n
CCN1CCCC1CNC(=O)c1cc([N+](=O)[O-])c(N(C)C)cc1OC (stereo unspecified) | 4.15µM | n | n | n
Cn1c(C(=O)NCc2ccc(F)cc2)cc2c(=O)n(C)c3ccccc3c21 | x | x | x | n
CCSc1ncc(Cl)c(C(=O)N(Cc2ccc(N(C)C)cc2)C2CCS(=O)(=O)C2)n1 (stereo unspecified) | n | n | 10µM | n
Cc1cccc(OCC(=O)NC2CCCCCC2)c1C | u | n | n | n
Cc1ccc(OCC(=O)Nc2c(Cl)ccc3nsnc23)cc1C | x | x | x | n
NS(=O)(=O)c1ccc(CNC(=O)c2cc(=O)c3ccccc3o2)cc1 | n | n | x | n
N=c1c(C(=O)NC2CCCCC2)cc2c(=O)n3ccccc3nc2n1CCc1ccccc1 | 1.7µM | n | 1.5µM | n
Cc1ccc(CS(=O)(=O)c2ncc(Cl)c(C(=O)Nc3ccc(OC(F)F)cc3)n2)cc1 | n | n | n | 10µM
COc1ccccc1C1(CC(=O)N2CCCCC2)CCOC(C(C)C)C1 (stereo unspecified) | 14.7µM | n | x | n
COc1cccc(N2C(=O)N(CC(=O)NCc3cccc(OC)c3OC)c3ccccc3S2(=O)=O)c1 | x | x | x | n
CC(C)(C)N(Cc1ccccc1)C(=O)CCc1ccccc1 | 13µM | n | u | x
CC(C)(C)C(=O)O/N=C(\N)c1ccc([N+](=O)[O-])s1 | u | n | u | n
O=C1OC(/C(=C\Nc2ccc(F)cc2F)[N+](=O)[O-])c2ccccc21 (stereo unspecified) | n | n | u | 11.2µM
O=C1CC(N2CCN(c3ccccc3Cl)CC2)C(=O)N1c1ccccc1 (stereo unspecified) | x | n | n | 45µM
Cc1cccc(C(=O)Nc2ccc(NC(=O)Cc3ccc(Cl)cc3)cc2)c1 | 11.7µM | n | n | n
Cc1nn(Cc2ccccc2Cl)c(C)c1NC(=O)CCCn1nc([N+](=O)[O-])c(Cl)c1C | 4.7µM | u | n | n
CC(=O)NNC(=S)NC(=O)C(c1ccccc1)c1ccccc1 | u | n | 2.1µM | n
CC(=O)[C@]1(O)CCC2C3C=C(Cl)C4=CC(=O)C5CC5[C@@]4(C)C3CC[C@]21C (stereo partly specified) | u | x | n | x
SMILES | Pf growth 96h | SARS PLP yeast | Pf growth 48h | Sm TGR inh
CNS(=O)(=O)c1ccc(-c2ccc(C=C3C(=O)NC(=O)NC3=O)o2)cc1 | n | n | n | u
CC1CC(=O)Nc2ccccc2N1S(=O)(=O)c1ccc(Cl)cc1 (stereo unspecified) | n | n | n | n
Cc1cc(NC(=O)CSCC(=O)Nc2ccccc2N2CCCCC2)no1 | u | n | 13µM | n
COc1ccccc1CNC(=O)CCC1N=C2c3ccccc3N=C(SCc3cccc(Cl)c3)N2C1=O (stereo unspecified) | x | x | x | n
Cc1cc(NC(=O)C(C)SCC(=O)N(C)CC(=O)Nc2ccc(F)cc2)no1 (stereo unspecified) | n | n | n | n
CCOC(=O)c1cc(-c2cccs2)nc2onc(C)c12 | u | n | x | n
C/C(=N/NC(=O)CSc1nc2ccccc2s1)c1ccncc1 | n | n | n | n
CCCOc1ccccc1N1C(=O)CC(N2CCOCC2)C1=O (stereo unspecified) | n | n | u | u
Cc1c(Cl)cccc1NC(=O)c1cc(-c2ccccc2O)n[nH]1 | u | n | x | n
CCOc1ccc(NC(=S)N/N=C(\C)Cc2ccc(OC)cc2)cc1 | n | u | n | n
CCCn1nc(C(=O)NNC(=O)c2cc(S(=O)(=O)NC)ccc2Br)c2ccccc2c1=O | n | n | n | n
COc1ccccc1NS(=O)(=O)c1cccc(C(=O)N/N=C2\CC(=O)CC(C)(C)C2)c1 | u | n | 13µM | n
CCC(C)(c1nnnn1-c1c(C)cccc1C)N(N=O)c1cccc(C(F)(F)F)c1 (stereo unspecified) | u | n | 11.7µM | n
COc1ccc(NS(=O)(=O)c2c(C)cc(C)cc2C)cc1 | n | n | n | n
Cc1c(N(CC(=O)O)S(=O)(=O)c2ccccc2)c(=O)n(-c2ccccc2)n1C | 4.65µM | n | n | x
Cn1nc(-c2ccc(N3CCOCC3)c(NS(=O)(=O)c3ccc(Cl)cc3)c2)c2ccccc2c1=O | u | n | u | n
O=C(C1CCCN(S(=O)(=O)c2ccc(Br)s2)C1)N1CCN(c2ccc(F)cc2)CC1 (stereo unspecified) | x | x | x | n
CCS(=O)(=O)Nc1cccc(C2=NN(S(=O)(=O)c3ccccc3)C(c3ccco3)C2)c1 (stereo unspecified) | u | n | u | 28.2µM
Cc1nn2c(-n3ccnc3)c3c(nc2c1-c1ccccc1)CCC3 | n | n | n | n
CCOC(=O)c1cc2c(=O)n3ccccc3nc2n(C(C)C)c1=NC(=O)c1cc2ccccc2o1 | x | x | x | n
CCO/C(C)=N/n1c2nc3ccccc3nc2c2c(=O)n(Cc3ccccc3Cl)c(C)nc21 | u | n | 0.738µM | n
Cc1ccc(C)c(NC(=S)N=Nc2c(O)n(C)c3ccc(S(=O)(=O)N4CCOCC4)cc23)c1 | n | n | 6.57µM | n
COc1ccccc1NS(=O)(=O)c1ccc2oc(N)nc2c1 | n | n | n | n
CN(Cc1ccccc1)S(=O)(=O)c1ccc2[nH]c(=O)oc2c1 | n | n | n | n
COc1ccc(C(CNC(=O)CCNC(=O)c2ccccc2Cl)N2CCCC2)cc1 (stereo unspecified) | u | n | n | n
SMILES | Pf growth 96h | SARS PLP yeast | Pf growth 48h | Sm TGR inh
CCc1ccc(OCC(=O)N(Cc2ccc(C(C)C)cc2)C2CCS(=O)(=O)C2)cc1 (stereo unspecified) | x | x | x | n
CNC1=C([N+](=O)[O-])CC([N+](=O)[O-])=C(N2CCNCC2)N1C | n | n | n | 14µM
COc1ccccc1C1CC(=O)Nc2cc(C)c(C)cc21 (stereo unspecified) | 13µM | n | n | n
COc1cccc(NC(=S)N2CCN(S(=O)(=O)c3ccccc3)CC2)c1 | u | n | u | n
CCOC(=O)c1ccc(NC(=S)NC(=O)c2cncc(Br)c2)cc1 | n | n | x | u
COc1cc(/C=N/OCC(=O)NC23CC4CC(CC(C4)C2)C3)ccc1OCc1ccccc1 | 9.28µM | n | u | n
COc1ccc(C(C(=O)NCc2ccccc2)N(Cc2cccnc2)C(=O)c2snc(C(N)=O)c2N)cc1OC (stereo unspecified) | n | n | u | n
Cc1cccc(C(=O)Nc2cccc(OCc3cc(=O)n4cccc(C)c4n3)c2)c1 | x | x | x | n
CC1(C)Cc2c(C#N)c(SCCOc3ccccc3)nc(N3CCOCC3)c2CO1 | 8.28µM | n | 11.7µM | n
Cc1cc(C)n(-c2nc(SCC(=O)NCC3CCCO3)c3c4c(sc3n2)CCCC4)n1 (stereo unspecified) | 4.1µM | n | 12µM | n
Cc1ccc(NC(=O)NCCN2CCCCC2)cc1C | 16.5µM | n | n | n
